Source: PubChem BioAssay (EPA / NIEHS)
Results filed as inconclusive are left out. Some compounds were tested as several samples or in several runs, with calls that do not always agree. The source made the active and inactive calls. The calls were made as follows: active = hit-call score of the fitted dose curve at least 0.9, where 1 is the maximum; inconclusive = response in the unintended direction; inactive = score below 0.9.

Key:
[1] = target: Cellular tumor antigen p53 (Homo sapiens) (UniProt P04637); assay: TOX21_p53_BLA_p2_ratio: Tox21 HCT-116 p53 Agonism Beta-lactamase Assay, Ratio, Phase 2 (AID 2283592)
Chain of Cellular tumor antigen p53 (Homo sapiens) (P04637 whole entry, looked up): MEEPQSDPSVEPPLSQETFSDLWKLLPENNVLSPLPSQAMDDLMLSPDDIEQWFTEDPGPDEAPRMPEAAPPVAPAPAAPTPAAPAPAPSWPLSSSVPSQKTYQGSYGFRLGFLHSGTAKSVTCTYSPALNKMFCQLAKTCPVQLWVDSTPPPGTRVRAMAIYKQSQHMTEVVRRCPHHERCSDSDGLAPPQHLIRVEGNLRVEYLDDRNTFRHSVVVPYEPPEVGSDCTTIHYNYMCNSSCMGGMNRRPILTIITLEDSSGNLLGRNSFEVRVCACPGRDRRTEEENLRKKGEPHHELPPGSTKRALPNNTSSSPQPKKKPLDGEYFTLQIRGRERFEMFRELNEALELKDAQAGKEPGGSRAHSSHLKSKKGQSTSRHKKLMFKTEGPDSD
Outline: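 Ratio endpoint: beta-lactamase cleavage of CCF4-AM, blue (460 nm) over green (530 nm). HCT116 reporter line; 16 h treatment, 37C; substrate 2 h RT.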

[2] = TOX21_p53_BLA_p3_viability: Viability Assessment in the Tox21 HCT-116 p53 Agonism Beta-lactamase Assay, Phase 3 (AID 2283593);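 also: cells exposed to compound for 16 h before reading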
Outline: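 HCT116 cells, 4000/well, dosed 5 h after plating by pin transfer (217-fold dilution from DMSO stock) and incubated 16 h at 37C, 5% CO2. Viability read as ATP luminescence with CellTiter-Glo after 30 min at room temperature.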

[3] = target: Cellular tumor antigen p53 (Homo sapiens) (UniProt P04637); assay: TOX21_p53_BLA_p3_ratio: Tox21 HCT-116 p53 Agonism Beta-lactamase Assay, Ratio, Phase 3 (AID 2283596)
Outline: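 Cells were seeded at 4000/well, rested 5 h at 37C, then dosed with DMSO compound solutions (217-fold dilution) for 16 h. CCF4-AM substrate was loaded for 2 h at room temperature, and the 460/530 nm emission ratio was fitted for gain of signal versus DMSO.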

[4] = TOX21_p53_BLA_p4_viability: Viability Assessment in the Tox21 HCT-116 p53 Agonism Beta-lactamase Assay, Phase 4 (AID 2283597);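 also: hits lower the luminescence signal meaning cytotoxicity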
Outline: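 Cytotoxicity was inferred from loss of CellTiter-Glo luminescence. HCT116 cells had been dosed with compounds after 5 h plating, incubated 16 h at 37C and 5% CO2, and exposed to the CCF4-AM substrate for 2 h.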

[5] = target: Cellular tumor antigen p53 (Homo sapiens) (UniProt P04637); assay: TOX21_p53_BLA_p5_ratio: Tox21 HCT-116 p53 Agonism Beta-lactamase Assay, Ratio, Phase 5 (AID 2283599)
Outline: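 HCT-116 p53-bla cells (4000/well) plated 5 h, dosed with compound (217-fold DMSO dilution) for 16 h at 37 C; CCF4-AM substrate 2 h at room temperature. Activity is the 460/530 nm emission ratio (405 nm excitation), fitted in gain-of-signal direction versus DMSO.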

[6] = target: Cellular tumor antigen p53 (Homo sapiens) (UniProt P04637); assay: TOX21_p53_BLA_p4_ratio: Tox21 HCT-116 p53 Agonism Beta-lactamase Assay, Ratio, Phase 4 (AID 2283601)
Outline: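 HCT-116 p53 beta-lactamase reporter cells (4000/well) preincubated 5 h, then compound (217-fold dilution of DMSO stock) for 16 h at 37C. CCF4-AM substrate added 2 h at room temperature; 460/530 nm emission ratio fitted upward versus DMSO.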

[7] = Tanguay_ZF_120hpf_MORT_legacy: (Legacy) Oregon State University Tanguay Lab 120 Hour Post-fertilization zebrafish Assay for Mortality (AID 2283633)
Outline: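 Dechorionated Tropical 5D wild-type zebrafish embryos, one per well from 6 hpf, were statically exposed at 28C in the dark until 120 hpf (0.64% DMSO final). Mortality was scored as present/absent by brightfield microscopy, fitted positively versus DMSO.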

[8] = Tanguay_ZF_120hpf_YSE_legacy: (Legacy) Oregon State University Tanguay Lab 120 Hour Post-fertilization zebrafish Assay for Yolk Sac Edema (AID 2283634);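 as to AC50: actives raise the incidence of yolk sac edema above the DMSO baseline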
Outline: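 Tropical 5D wild-type embryos, dechorionated with pronase at 4 hpf, were exposed singly from 6 hpf to 120 hpf under static, sealed, dark conditions at 28C with 0.64% DMSO final. Yolk sac edema was scored present/absent by brightfield microscopy.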

[9] = Tanguay_ZF_120hpf_AXIS_legacy: (Legacy) Oregon State University Tanguay Lab 120 Hour Post-fertilization zebrafish Assay for Body Axis Malformation (AID 2283635);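 as to AC50: potency for an increased fraction of larvae scored with body axis malformation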
Outline: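 Tropical 5D wild-type zebrafish embryos, dechorionated with pronase at 4 hpf, were placed singly in wells at 6 hpf and exposed statically to test chemical (0.64% DMSO final) at 28C until 120 hpf, then scored by brightfield for body axis defects.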

[10] = Tanguay_ZF_120hpf_EYE_legacy: (Legacy) Oregon State University Tanguay Lab 120 Hour Post-fertilization zebrafish Assay for Eye Malformation (AID 2283636);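 also: binary presence or absence of eye malformation scored by brightfield in 120 hpf larvae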
Outline: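 5D wild-type embryos, pronase-dechorionated at 4 hpf; static exposure 6–120 hpf, 28C, dark; DMSO 0.64% final; 5uM trimethyltin chloride positive control. Binary eye-defect scoring at 120 hpf; dead embryos not scored.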

[11] = Tanguay_ZF_120hpf_SNOU_legacy: (Legacy) Oregon State University Tanguay Lab 120 Hour Post-fertilization zebrafish Assay for Snout Malformation (AID 2283637)
Outline: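 Binary brightfield scoring of snout malformation at 120 hpf. Dechorionated 5D wild-type embryos, one per well, static exposure from 6 hpf at 28C, sealed and dark; final DMSO 0.64% (vol/vol), DMSO as baseline; 5uM trimethyltin chloride positive control.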

[12] = Tanguay_ZF_120hpf_JAW_legacy: (Legacy) Oregon State University Tanguay Lab 120 Hour Post-fertilization zebrafish Assay for Jaw Malformation (AID 2283638);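 as to AC50: active means more embryos with jaw malformation than DMSO controls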
Outline: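 Tropical 5D wild-type embryos, dechorionated with pronase at 4 hpf, were placed singly per well at 6 hpf and statically exposed at 28C until 120 hpf (0.64% DMSO final). Jaw malformation scored as present/absent by brightfield microscopy at 120 hpf, analyzed relative to DMSO.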

[13] = Tanguay_ZF_120hpf_OTIC_legacy: (Legacy) Oregon State University Tanguay Lab 120 Hour Post-fertilization zebrafish Assay for Otic Vesicle Malformation (AID 2283639)
Outline: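 Brightfield scoring at 120 hpf, binary present/absent; DMSO negative control, 5uM trimethyltin chloride positive control. Static exposure at 28C, final DMSO 0.64% (vol/vol). Dead embryos not scored for malformation.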

[14] = Tanguay_ZF_120hpf_PE_legacy: (Legacy) Oregon State University Tanguay Lab 120 Hour Post-fertilization zebrafish Assay for Pericardial Edema (AID 2283640);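 as to AC50: potency for increased incidence of pericardial edema versus DMSO baseline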
Outline: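 Tropical 5D wild-type zebrafish embryos were exposed statically to 120 hpf at 28C, sealed and foil-covered, in 0.64% DMSO final. Pericardial edema was scored present/absent by brightfield microscopy; dead embryos were not scored.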

[15] = Tanguay_ZF_120hpf_SOMI_legacy: (Legacy) Oregon State University Tanguay Lab 120 Hour Post-fertilization zebrafish Assay for Somite Malformation (AID 2283647)
Outline: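 Tropical 5D wild-type zebrafish embryos, dechorionated with pronase at 4 hpf, were placed singly at 6 hpf and statically exposed until 120 hpf at 28C in 0.64% DMSO. Somite malformation was scored present/absent by brightfield microscopy versus DMSO.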

[16] = Tanguay_ZF_120hpf_PFIN_legacy: (Legacy) Oregon State University Tanguay Lab 120 Hour Post-fertilization zebrafish Assay for Pectoral Fin Malformation (AID 2283648);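 also: each larva judged yes or no for fin defect by brightfield with dead larvae skipped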
Outline: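 Binary pectoral fin malformation call at 120 hpf by brightfield microscopy; 5D wild-type zebrafish, chorion removed at 4 hpf, one embryo per well from 6 hpf, static exposure at 28C; DMSO (0.64% final) as baseline.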

[17] = TOX21_p53_BLA_p2_viability: Viability Assessment in the Tox21 HCT-116 p53 Agonism Beta-lactamase Assay, Phase 2 (AID 2283591);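 also: compound exposure lasted 16 h at 37 °C; actives lower the ATP signal meaning cytotoxicity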
Outline: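 HCT116 p53-bla cells, 4000/well, dosed after 5 h plating (217-fold dilution of DMSO stocks) and incubated 16 h at 37C. Viability taken as cellular ATP by CellTiter-Glo luminescence after 30 min RT; signal loss marks cytotoxicity.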

[18] = TOX21_p53_BLA_p5_viability: Viability Assessment in the Tox21 HCT-116 p53 Agonism Beta-lactamase Assay, Phase 5 (AID 2283600)
Outline: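 Luciferase-coupled ATP quantitation of cells treated for 16 h (37C, 5% CO2) with test chemicals delivered in DMSO via a 217-fold dilution; 4000 cells/well; reagent incubated 30 min at room temperature before luminescence reading.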

[19] = Tanguay_ZF_120hpf_CFIN_legacy: (Legacy) Oregon State University Tanguay Lab 120 Hour Post-fertilization zebrafish Assay for Caudal Fin Malformation (AID 2283649)
Outline: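 Tropical 5D wild-type embryos, dechorionated with pronase at 4 hpf, were placed singly in wells at 6 hpf and statically exposed to compound at 28C until 120 hpf (0.64% DMSO). Caudal fin malformation was scored present/absent by brightfield microscopy.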

[20] = Tanguay_ZF_120hpf_BRAI_legacy: (Legacy) Oregon State University Tanguay Lab 120 Hour Post-fertilization zebrafish Assay for Brain Malformation (AID 2283641)
Outline: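 Tropical 5D wild-type zebrafish embryos were exposed statically in sealed, foil-covered plates at 28C until 120 hpf, with 0.64% (vol/vol) final DMSO. Brain malformation was scored present/absent by brightfield microscopy, relative to DMSO baseline.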

Measured: AC50

c1ccc(C(O[C@@H]2CCCN(CCc3ccc4c(c3)OCO4)C2)c2ccccc2)cc1
active: [1] 70.1 µM | [8] 24.7 µM | [9] 34.7 µM | [10] 36.5 µM | [11] 44.2 µM | [12] 44.8 µM | [13] 45.8 µM | [14] 36 µM | [16] 33.4 µM
inactive: [2] | [3] | [4] | [5] | [6] | [7] | [15]

Cc1cccc(O)c1C
inactive: [17] | [2] | [3] | [5] | [18] | [6]

c1ccc2ncccc2c1
not listed: [19] | [20]
inactive: all other assays above

CCCCC(CC)C(=O)OCCOCCOCCOC(=O)C(CC)CCCC (stereo unspecified)
not listed: [5] | [20]
inactive: all other assays above

OC(CCl)CCl
not listed: [6] | [19] | [20]
inactive: all other assays above

NC(=O)N1c2ccccc2C=Cc2ccccc21
inactive: [7] | [8] | [9] | [10] | [11] | [12] | [13] | [14] | [20] | [15] | [16]

S=P(N1CC1)(N1CC1)N1CC1
inactive: [17] | [1] | [2] | [3] | [4] | [5] | [18] | [6]
active: [3] 48.8 µM

NC(=O)NN=Cc1ccc([N+](=O)[O-])o1
not listed: [10] | [13] | [19] | [20]
inactive: all other assays above
